Measured values published in PubChem BioAssay (NCATS).
Results filed as inconclusive are left out. Active and inactive are the calls of the source. Unless noted, calls follow the shape of the dose curve; as a rule, active = well fitted curve in either direction with a large enough effect (not every such curve was filed as active); inconclusive = small, poorly fitted or top-dose-only effect, or another doubt; inactive = flat fitted curve, though single readings scatter. Residues, ends and D or L forms follow the SMILES beside them.

How the values were obtained:
[1] = target: Lysosomal acid glucosylceramidase (Homo sapiens) (UniProt P04062); assay: Glucocerebrosidase-p2 (AID 348; in the data active = potency below about 10 µM; also: potency is read from the fitted curve at half-maximal effect); conditions: purified GBA, blue fluorogenic substrate, 40 min
In short: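 Normal human glucocerebrosidase (0.2 nM) with blue fluorogenic substrate (80 uM final) in citrate/phosphate pH 5.9 with 10mM sodium taurocholate, 0.01% tween-20; 40 min RT, NaOH/glycine stop; fluorescence Ex 365/Em 440; AC50 from a titration from 0.6 nM upwards.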

[2] = AP1 Signaling Pathway (AID 357); conditions: ME-180 AP-1-bla reporter, EGF-induced, beta-lactamase ratio, 5 h; at 7.69 µM (top of the series) unless noted;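 also: ME-180 reporter cells stimulated with EGF at its EC50 level; % is scaled to controls: 0 for no effect and ±100 for the full control effect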
In short: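 Read-out was the 460nm/530nm emission ratio (excitation 405nm) after CCF4 loading for 2.5 hours at room temperature. Cells carried an AP-1-driven beta-lactamase reporter, were stimulated with EC50 EGF plus compound for 5 hours, and AC50 values came from titrations.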

[3] = NFAT Signaling Pathway (AID 444); conditions: Jurkat NFAT-bla M1, carbachol, beta-lactamase ratio, 5 h; at 7.69 µM (top of the series) unless noted;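 also: carbachol stimulus at about its EC50 of 1 µM final; % is scaled to controls: 0 for no effect and ±100 for the full control effect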
In short: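 Jurkat cells with NFAT-driven β-lactamase reporter and co-expressed M1 receptor, stimulated with carbachol (final 1 uM, ~EC50), compound titration, 5 h at 37 °C. CCF4 loaded 1 h at RT; 460/530 nm ratio gave %activity and AC50.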

[4] = Stat Signaling Pathway (AID 446); conditions: ME-180 (cervical carcinoma) SIE beta-lactamase reporter, IL-6 stimulated, 5 h; at 7.69 µM (top of the series) unless noted;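 also: ME-180 cervical cancer cells given 40 pM IL-6 alongside compound; SIE-controlled beta-lactamase reporter measured as 460/530 nm FRET emission ratio; % is scaled to controls: 0 for no effect and ±100 for the full control effect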
In short: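 Normalization used AC90 stimulation (300 pM IL-6) and AC90 inhibition (125 nM pan-JAK inhibitor at 40 pM IL-6). The underlying signal is SIE-driven beta-lactamase in ME-180 cells after 5 h IL-6 exposure with compound.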

[5] = target: Glucocorticoid receptor (Homo sapiens) (UniProt P04150); assay: GR-GFP Redistribution (AID 450;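 active = compounds whose dose series gives a full or clear partial fitted curve of increased nuclear translocation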; also: potency is read from the fitted curve at half-maximal effect); conditions: U2OS GR-GFP nuclear translocation, laser cytometry, 2 h
[6] = target: Glucocorticoid receptor (Homo sapiens) (UniProt P04150); assay: GR-EFC Redistribution (AID 451; calls by dose curve; also: potency is read from the fitted curve at half-maximal effect); conditions: CHO-K1 GR-EFC translocation, beta-gal luminescence, 2 h
In short: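 CHO-K1 cells expressing nuclear EA and GR-ED fragments of b-gal; compounds titrated up to 46 uM final, 2 h at 37 C. GR nuclear translocation read as complemented b-gal luminescence after 1 h RT detection.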

[7] = target: Mitogen-activated protein kinase 10 (Mus musculus) (UniProt Q61831); assay: JNK3 AlphaScreen Assay (AID 530); conditions: JNK3 lysate, c-Jun phosphorylation; series mostly up to 11.4 µM;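 also: kinase came from lysate of stimulated human HepG2 cells; signal reports phosphorylation of biotinylated GST-cJun 1-79 at Ser73 with 10 µM ATP; % is scaled to controls: 0 for no effect and ±100 for the full control effect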
In short: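 HepG2 lysate (IL-1b/TNFa pre-activated) + biotin-GST-cJun 1-79 + anti-pSer73 cJun; cpd titration, 15 min RT; ATP 10 uM start; Tris pH 7.6, MgCl2, DTT, vanadate; beads in EDTA buffer; AlphaScreen.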

[8] = target: 3',5'-cyclic-AMP phosphodiesterase 4B (Homo sapiens) (UniProt Q07343); assay: qHTS Assay for Inhibitors of PDE-IV (AID 607; active = well fitted activation curve with a large enough effect in the main read-out, with a control signal flat, not every such curve was filed as active; also: % of control where 0% means no effect); conditions: HEK293 ACTOne CNG channel cells, membrane potential fluorescence; series mostly up to 22.9 µM
In short: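 HEK293 ACTOne cells with CNG channel (1000/well), endogenous PDE4; membrane potential dye, compounds up to 22.9 uM final. Fluorescence Ex 535/Em 590; RO 20-1724 (100 uM final) as reference.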

[9] = target: Cytochrome P450 2C9 (Homo sapiens) (UniProt P11712); assay: qHTS Assay for Inhibitors and Substrates of Cytochrome P450 2C9 (AID 883; active = well fitted curve in the direction sought with a large enough effect; an effect the other way counts as inactive or inconclusive; also: % is scaled to controls: 0 for no effect and ±100 for the full control effect; nearly all actives have a fitted effect of over 60% in size); conditions: recombinant CYP2C9, luciferin-H luminescence, 60 min; series mostly up to 11.4 µM
In short: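 10nM CYP2C9 + 100uM Luciferin-H (=KM), 25mM KPO4; cpd 10 min 37C; NADPH regen, 60 min 37C; stop/detect with P450 Glo-Buffer 20 min; luminescence. Norm. to 57uM sulphaphenazole as full inhibition.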

[10] = target: Cytochrome P450 3A4 (Homo sapiens) (UniProt P08684); assay: qHTS Assay for Activators of Cytochrome P450 3A4 (AID 885; active = well fitted curve in the direction sought with a large enough effect; an effect the other way counts as inactive or inconclusive; also: nearly all actives have a fitted effect of over 65% in size); conditions: recombinant CYP3A4, Luciferin-PPXE luminescence, 60 min; series mostly up to 11.4 µM
In short: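 Human CYP3A4 dealkylates Luciferin-PPXE to luciferin, which luciferase detection converts to light. Substrate was at its KM (25uM), buffer 200mM KPO4, reaction 60 min at RT.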

[11] = target: Cytochrome P450 2C19 (Homo sapiens) (UniProt P33261); assay: qHTS Assay for Inhibitors and Substrates of Cytochrome P450 2C19 (AID 899; active = well fitted curve in the direction sought with a large enough effect; an effect the other way counts as inactive or inconclusive; also: % is scaled to controls: 0 for no effect and ±100 for the full control effect; nearly all actives have a fitted effect of over 60% in size); conditions: recombinant CYP2C19, luciferin-H EGE luminescence; series mostly up to 11.4 µM
In short: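 Luminescent read-out of luciferin formed from Luciferin-H EGE (10uM, equal to KM). Enzyme 5nM in 50mM KPO4; compound added, 10 min at 37C, then NADPH regenerating system for 60 min at 37C. Full inhibition defined by 57uM ketoconazole.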

[12] = target: Cytochrome P450 2D6 (Homo sapiens) (UniProt P10635); assay: qHTS Assay for Inhibitors and Substrates of Cytochrome P450 2D6 (AID 891; active = well fitted curve in the direction sought with a large enough effect; an effect the other way counts as inactive or inconclusive;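 also: luciferin methyl ether substrate demethylated by CYP2D6 with NADPH regeneration; % is scaled to controls: 0 for no effect and ±100 for the full control effect; nearly all actives have a fitted effect of over 60% in size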); conditions: recombinant CYP2D6, luciferin-ME EGE luminescence; series mostly up to 11.4 µM
In short: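 Luminescent read-out of luciferin formed by 5 nM human CYP2D6 demethylating 30 uM Luciferin-ME EGE (Km level) over 60 min at room temperature after NADPH regeneration addition. Data normalized to full inhibition by 1.43 uM quinidine.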

[13] = target: Cytochrome P450 3A4 (Homo sapiens) (UniProt P08684); assay: qHTS Assay for Inhibitors and Substrates of Cytochrome P450 3A4 (AID 884; active = well fitted curve in the direction sought with a large enough effect; an effect the other way counts as inactive or inconclusive; also: % is scaled to controls: 0 for no effect and ±100 for the full control effect; nearly all actives have a fitted effect of over 50% in size); conditions: recombinant CYP3A4, Luciferin-PPXE luminescence; series mostly up to 57.1 µM
In short: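 Luminescent readout of luciferin produced by CYP3A4 (20 nM) dealkylation of Luciferin-PPXE, 25 uM (its KM). NADPH-driven reaction ran 60 min at RT after 10 min compound preincubation; data scaled to 57 uM ketoconazole as 100% inhibition.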

Glucocorticoid receptor (Homo sapiens), sequence (P04150 whole entry, looked up, the tested form may be a part): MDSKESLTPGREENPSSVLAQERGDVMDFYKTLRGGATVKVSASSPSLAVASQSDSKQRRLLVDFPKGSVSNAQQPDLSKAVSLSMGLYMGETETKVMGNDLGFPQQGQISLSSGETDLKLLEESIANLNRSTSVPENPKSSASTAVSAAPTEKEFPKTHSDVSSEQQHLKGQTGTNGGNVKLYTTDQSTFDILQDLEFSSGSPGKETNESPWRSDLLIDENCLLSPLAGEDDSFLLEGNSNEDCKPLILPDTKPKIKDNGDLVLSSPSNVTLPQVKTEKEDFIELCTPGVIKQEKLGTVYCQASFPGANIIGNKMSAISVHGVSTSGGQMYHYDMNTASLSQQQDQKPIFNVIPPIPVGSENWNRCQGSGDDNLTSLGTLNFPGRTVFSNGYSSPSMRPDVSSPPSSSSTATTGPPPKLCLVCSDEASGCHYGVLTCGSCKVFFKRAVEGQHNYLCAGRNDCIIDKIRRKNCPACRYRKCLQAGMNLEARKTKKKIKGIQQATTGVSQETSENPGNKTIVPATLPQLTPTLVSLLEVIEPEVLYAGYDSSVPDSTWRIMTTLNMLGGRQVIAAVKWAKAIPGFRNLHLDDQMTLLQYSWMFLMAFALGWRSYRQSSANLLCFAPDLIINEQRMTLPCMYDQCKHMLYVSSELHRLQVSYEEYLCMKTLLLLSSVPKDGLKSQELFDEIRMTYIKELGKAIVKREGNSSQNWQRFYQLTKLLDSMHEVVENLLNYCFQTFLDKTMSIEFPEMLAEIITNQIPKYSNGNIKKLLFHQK
3',5'-cyclic-AMP phosphodiesterase 4B (Homo sapiens), sequence (Q07343 whole entry, looked up): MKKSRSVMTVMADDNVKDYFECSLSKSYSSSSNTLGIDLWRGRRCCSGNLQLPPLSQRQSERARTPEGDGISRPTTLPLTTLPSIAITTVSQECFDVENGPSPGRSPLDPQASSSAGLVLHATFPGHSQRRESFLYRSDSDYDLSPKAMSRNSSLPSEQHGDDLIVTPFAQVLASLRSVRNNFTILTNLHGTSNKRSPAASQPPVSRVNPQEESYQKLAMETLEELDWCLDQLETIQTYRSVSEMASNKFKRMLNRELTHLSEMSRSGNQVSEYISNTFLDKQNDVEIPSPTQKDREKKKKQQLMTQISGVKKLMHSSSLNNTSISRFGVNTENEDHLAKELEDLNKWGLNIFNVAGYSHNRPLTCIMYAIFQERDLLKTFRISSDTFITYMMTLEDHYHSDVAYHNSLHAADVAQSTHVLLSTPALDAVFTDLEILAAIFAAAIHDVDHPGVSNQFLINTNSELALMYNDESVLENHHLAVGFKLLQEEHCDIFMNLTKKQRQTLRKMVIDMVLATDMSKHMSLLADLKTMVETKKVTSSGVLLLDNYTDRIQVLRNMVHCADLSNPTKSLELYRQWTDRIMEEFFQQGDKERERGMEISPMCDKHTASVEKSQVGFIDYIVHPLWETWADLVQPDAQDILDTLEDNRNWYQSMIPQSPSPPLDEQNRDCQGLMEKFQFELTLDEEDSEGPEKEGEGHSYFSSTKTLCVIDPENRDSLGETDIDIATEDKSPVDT
Lysosomal acid glucosylceramidase (Homo sapiens), sequence (P04062 whole entry, looked up): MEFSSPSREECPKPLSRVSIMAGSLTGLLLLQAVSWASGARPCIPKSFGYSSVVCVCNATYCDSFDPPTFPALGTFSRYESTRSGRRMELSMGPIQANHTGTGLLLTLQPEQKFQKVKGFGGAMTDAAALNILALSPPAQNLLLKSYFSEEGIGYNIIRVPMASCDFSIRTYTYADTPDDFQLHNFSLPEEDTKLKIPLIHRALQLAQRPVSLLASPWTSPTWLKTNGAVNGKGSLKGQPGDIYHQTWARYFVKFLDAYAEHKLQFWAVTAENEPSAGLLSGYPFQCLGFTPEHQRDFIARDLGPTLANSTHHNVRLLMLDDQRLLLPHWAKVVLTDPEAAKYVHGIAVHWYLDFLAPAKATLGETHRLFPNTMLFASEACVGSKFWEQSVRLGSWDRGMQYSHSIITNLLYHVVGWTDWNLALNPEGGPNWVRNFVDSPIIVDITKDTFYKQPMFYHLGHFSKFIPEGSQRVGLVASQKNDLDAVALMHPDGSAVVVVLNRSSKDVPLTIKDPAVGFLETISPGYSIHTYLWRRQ
Cytochrome P450 2C9 (Homo sapiens), sequence (P11712 whole entry, looked up): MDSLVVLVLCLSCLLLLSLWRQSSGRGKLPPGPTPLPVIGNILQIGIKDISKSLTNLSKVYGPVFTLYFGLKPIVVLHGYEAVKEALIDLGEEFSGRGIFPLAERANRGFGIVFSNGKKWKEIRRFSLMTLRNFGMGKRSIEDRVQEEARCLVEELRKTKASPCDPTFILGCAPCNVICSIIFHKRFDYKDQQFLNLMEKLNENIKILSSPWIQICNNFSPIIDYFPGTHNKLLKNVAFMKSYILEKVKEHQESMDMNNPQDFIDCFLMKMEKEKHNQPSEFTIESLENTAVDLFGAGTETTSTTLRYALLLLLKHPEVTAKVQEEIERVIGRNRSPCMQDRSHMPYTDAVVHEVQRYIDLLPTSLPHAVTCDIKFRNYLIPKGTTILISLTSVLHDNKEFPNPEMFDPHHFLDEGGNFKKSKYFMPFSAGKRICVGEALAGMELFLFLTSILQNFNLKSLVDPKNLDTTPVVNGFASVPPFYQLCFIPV
Cytochrome P450 3A4 (Homo sapiens), sequence (P08684 whole entry, looked up): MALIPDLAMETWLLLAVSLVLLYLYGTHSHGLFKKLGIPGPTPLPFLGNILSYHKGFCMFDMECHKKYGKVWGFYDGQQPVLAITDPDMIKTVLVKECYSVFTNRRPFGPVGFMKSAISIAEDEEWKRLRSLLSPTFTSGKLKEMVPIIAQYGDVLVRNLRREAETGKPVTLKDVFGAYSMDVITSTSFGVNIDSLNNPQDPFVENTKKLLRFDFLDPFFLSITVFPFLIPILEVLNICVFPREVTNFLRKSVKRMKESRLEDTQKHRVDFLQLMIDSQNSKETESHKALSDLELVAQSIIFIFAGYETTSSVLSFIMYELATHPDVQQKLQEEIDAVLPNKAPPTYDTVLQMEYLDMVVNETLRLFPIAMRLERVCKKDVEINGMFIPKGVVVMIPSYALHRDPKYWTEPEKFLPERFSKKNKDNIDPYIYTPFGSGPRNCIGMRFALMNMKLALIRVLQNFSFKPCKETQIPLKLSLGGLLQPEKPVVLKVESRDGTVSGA
Cytochrome P450 2C19 (Homo sapiens), sequence (P33261 whole entry, looked up): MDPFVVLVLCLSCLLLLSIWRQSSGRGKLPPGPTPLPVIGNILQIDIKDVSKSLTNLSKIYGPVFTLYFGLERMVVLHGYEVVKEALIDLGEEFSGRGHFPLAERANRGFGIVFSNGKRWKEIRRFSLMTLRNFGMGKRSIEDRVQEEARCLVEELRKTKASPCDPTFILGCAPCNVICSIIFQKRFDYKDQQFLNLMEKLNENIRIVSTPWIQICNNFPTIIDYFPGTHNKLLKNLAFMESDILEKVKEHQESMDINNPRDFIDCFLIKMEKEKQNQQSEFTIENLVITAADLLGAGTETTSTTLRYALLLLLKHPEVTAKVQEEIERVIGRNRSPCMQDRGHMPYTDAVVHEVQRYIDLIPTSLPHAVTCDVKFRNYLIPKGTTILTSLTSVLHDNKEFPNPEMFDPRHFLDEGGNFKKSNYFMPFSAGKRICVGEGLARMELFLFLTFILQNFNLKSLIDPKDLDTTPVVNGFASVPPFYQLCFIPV
Cytochrome P450 2D6 (Homo sapiens), sequence (P10635 whole entry, looked up): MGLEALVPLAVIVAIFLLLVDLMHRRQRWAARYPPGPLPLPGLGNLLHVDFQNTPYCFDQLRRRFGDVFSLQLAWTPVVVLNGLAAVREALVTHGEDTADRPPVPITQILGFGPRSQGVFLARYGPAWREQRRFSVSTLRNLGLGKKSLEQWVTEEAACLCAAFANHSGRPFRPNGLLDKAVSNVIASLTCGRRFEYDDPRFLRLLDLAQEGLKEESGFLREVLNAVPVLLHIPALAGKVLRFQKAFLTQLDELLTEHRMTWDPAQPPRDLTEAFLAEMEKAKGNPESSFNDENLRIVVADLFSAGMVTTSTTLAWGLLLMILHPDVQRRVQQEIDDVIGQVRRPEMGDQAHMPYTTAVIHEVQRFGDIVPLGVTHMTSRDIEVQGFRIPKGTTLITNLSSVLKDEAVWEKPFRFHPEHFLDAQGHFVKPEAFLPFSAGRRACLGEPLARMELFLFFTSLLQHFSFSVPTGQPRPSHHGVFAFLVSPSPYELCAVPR

CC(=O)O[C@@H]1CC[C@]2(C)C(=C[C@@H]([C@@H]3C=C4C[C@@H](OC(C)=O)CC[C@]4(C)C4=C3[C@H]3C[C@@H]5O[C@@]6(CC[C@H](C)CO6)[C@@H](C)[C@@H]5[C@@]3(C)CC4)C3=C2CC[C@@]2(C)[C@H]4[C@@H](C)[C@]5(CC[C@H](C)CO5)O[C@@H]4C[C@H]32)C1
inactive: Potency [1] > 11.4 µM | activity change, negative = inhibition [2] 7.21% | activity change, negative = inhibition [3] 21% | activity, negative = inhibition [4] -1.63% | Potency [5] > 46 µM | Potency [6] > 9.22 µM | Potency [7] | Potency [8]

O=C1c2cccc([N+](=O)[O-])c2C(=O)N1c1ncn[nH]1
inactive: Potency [1] > 11.4 µM | activity change, negative = inhibition [2] -5.78% | activity change, negative = inhibition [3] 7.45% | activity, negative = inhibition [4] 4.03% | Potency [5] > 46 µM | Potency [6] > 9.22 µM | Potency [7] | Potency [8] | Potency [9] | Potency [10] | Potency [11]

O=C1c2ccccc2C(=O)c2c1ccc(N1C(=O)c3ccccc3C1=O)c2-c1c(N2C(=O)c3ccccc3C2=O)ccc2c1C(=O)c1ccccc1C2=O
inactive: Potency [1] > 11.4 µM | activity change, negative = inhibition [2] -8.78% | activity change, negative = inhibition [3] -22.9% | activity, negative = inhibition [4] 12% | Potency [5] > 46 µM | Potency [6] > 9.22 µM | Potency [7] | Potency [8] | Potency [9] | Potency [12] | Potency [11]

NC1(C(=O)NC2(C(=O)O)CCCC2)CCCC1 (HELM PEPTIDE1{[NC1(C(=O)[*:2])CCCC1].[O=C(O)C1(N[*:1])CCCC1]}$$$$V2.0)
inactive: Potency [1] > 11.4 µM | activity change, negative = inhibition [2] 2.4% | activity change, negative = inhibition [3] -2.57% | activity, negative = inhibition [4] 8.97% | Potency [5] > 46 µM | Potency [6] > 9.22 µM | Potency [7] | Potency [8]

C[C@H]1[C@H](C)CC[C@]2(C(=O)O)CC[C@]3(C)C(=CC[C@@H]4[C@]5(C)C[C@H](O)[C@@H](O)[C@@](C)(CO)[C@@H]5[C@H](O)C[C@@]43C)[C@H]12
inactive: Potency [1] > 11.4 µM | activity change, negative = inhibition [2] -6.13% | activity change, negative = inhibition [3] 27.7% | activity, negative = inhibition [4] 8.93% | Potency [5] > 46 µM | Potency [6] > 9.22 µM | Potency [7] | Potency [8]

O=c1c(-c2ccccc2)nc2cnc(Oc3ccccc3)nc2n1C1CC1
inactive: Potency [1] > 11.4 µM | activity change, negative = inhibition [2] -26.4% | activity change, negative = inhibition [3] 2.32% | activity, negative = inhibition [4] -5.21% | Potency [5] > 9.22 µM | Potency [6] > 46 µM | Potency [7] | Potency [8] | Potency [13]

COCCn1c(=O)cnc2cnc(N3CCNCC3)nc21
inactive: Potency [1] > 11.4 µM | activity change, negative = inhibition [2] -9.65% | activity change, negative = inhibition [3] -7.03% | activity, negative = inhibition [4] -2.85% | Potency [5] > 9.22 µM | Potency [6] > 46 µM | Potency [7] | Potency [8]

c1cncc(CSc2ncnc3nc[nH]c23)c1
inactive: Potency [1] > 11.4 µM | activity change, negative = inhibition [2] -2.25% | activity change, negative = inhibition [3] 19.6% | activity, negative = inhibition [4] 8.79% | Potency [5] > 46 µM | Potency [6] > 9.22 µM | Potency [7] | Potency [8]
